High-throughput results from PubChem.
Tb PYK inh: qHTS of Trypanosoma Brucei Inhibitors. TbPYK enzyme, Kinase-Glo Plus ATP luminescence, 45 min. Potency, µM (highest dose often 76.8 µM), hits mostly inhibitors. 410,000 tested, 0.12% active; also: nearly all actives have a fitted effect of over 50% in size
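Glycolytic pyruvate kinase of T. brucei was incubated with substrate, test compound and 130 uM ADP for 45 minutes at room temperature. Luminescent Kinase-Glo Plus signal was measured after 10 minutes.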
Shiga toxin inh: A qHTS for Small Molecule Inhibitors of Shiga Toxin. inhibition, % at 38.7 µM. Vero cells, Shiga toxin protein synthesis inhibition reporter. AID 2315, 2010. 290,000 tested, 9.2% active; in the data active = inhibition mostly above about 28%, no sharp cut-off; inactive = mostly below about 43%
LmPK inhibitor: qHTS Assay for Inhibitors of Leishmania Mexicana Pyruvate Kinase (LmPK); Q27686; AID 1721, 2009; purified LmPK, Kinase-Glo ATP luminescence, 1 h; 290,000 tested, 0.37% active; Potency, µM (doses to about 57.5 µM), hits mostly inhibitors
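Purified LmPK (0.1 nM) converted ADP (0.1 mM) to ATP with PEP (0.5 mM) in imidazole buffer pH 7.2 with KCl and MgCl2, 1 h at room temperature. ATP was read by Kinase-Glo luminescence; data normalized to uninhibited and no-enzyme controls.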
CHX counter: Cycloheximide Counterscreen for Small Molecule Inhibitors of Shiga Toxin. cell reporter, cycloheximide protein synthesis inhibition counterscreen. max response, %. AID 2314, 2010. 300,000 tested, 12% active; in the data active = max response mostly above about 13%, no sharp cut-off; inactive = mostly below about 14%; also: read at 38.3 µM for the half of the compounds with a filed dose
FBPA Giardia inh: qHTS Assay for Inhibitors of Fructose-1,6-bisphosphate Aldolase from Giardia Lamblia | purified Giardia FBPA | Potency, µM (doses to about 59.6 µM), usual class: inhibitors | 290,000 tested, 0.71% active | A8B2U2; also: nearly all actives have a fitted effect of over 55% in size
Target sequence (A8B2U2 whole entry, looked up): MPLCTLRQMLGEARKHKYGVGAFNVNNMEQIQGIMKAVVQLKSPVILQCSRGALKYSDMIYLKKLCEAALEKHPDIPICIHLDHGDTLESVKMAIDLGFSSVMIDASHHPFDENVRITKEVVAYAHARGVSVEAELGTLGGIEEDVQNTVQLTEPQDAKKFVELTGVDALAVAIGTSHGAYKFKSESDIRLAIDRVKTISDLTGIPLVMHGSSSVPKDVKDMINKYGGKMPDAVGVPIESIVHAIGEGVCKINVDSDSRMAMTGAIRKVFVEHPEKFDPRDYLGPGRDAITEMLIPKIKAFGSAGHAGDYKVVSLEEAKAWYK
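Giardia FBPA (40 nM reagent) was preincubated 10 min at RT with compound (up to 57.5 uM final), then substrate plus GAPDH/TPI/NAD/arsenate coupling system with diaphorase/resazurin was added; resorufin fluorescence (525/598 nm) was read after 20 min.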
RE007 growth inh: qHTS Assay for Inhibitors of the HIV-1 protein Vpr. 360,000 tested, 0.21% active. S. pombe RE007 Vpr strain, BacTiter-Glo ATP luminescence, 24 h. Potency, µM (series often up to 92.2 µM), usual class: inhibitors; active = well fitted falling curve with a large enough effect; inconclusive = small, poorly fitted or top-dose-only effect; inactive = no such curve, though single readings can be large or run the other way; also: nearly all actives have a fitted effect of over 50% in size
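Fission yeast strain RE007, carrying one chromosomally integrated HIV-1 vpr copy, was seeded at OD 0.01 in PMG+AL medium with 23 nL pinned compound. After 24 h at 30 °C and 99% humidity, viability was read by BacTiter-Glo luminescence.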
Large screens that a line does not name were inactive. The sample as a whole holds a higher share of hits than the screen did. Unless noted, calls follow the shape of the dose curve; as a rule, active = well fitted curve in the direction sought with a large enough effect; inconclusive = small, poorly fitted or top-dose-only effect, or another doubt; inactive = no such curve, though single readings can be large; an effect the other way counts as inactive or inconclusive.

CCc1cc(=O)oc2c(C)c3c(cc12)CN(CCc1ccccc1OC)CO3	none (no result: Shiga toxin inh, LmPK inhibitor, CHX counter, FBPA Giardia inh, RE007 growth inh)
CCOc1ccc(C(=O)c2cn(CC(=O)Nc3ccc(Cl)cc3)c3cc4c(cc3c2=O)OCCO4)cc1	none (no result: Shiga toxin inh, LmPK inhibitor, CHX counter, FBPA Giardia inh, RE007 growth inh)
O=C(NCCc1cccc(Cl)c1)c1ccc(OC2CCN(Cc3ccccn3)CC2)cc1	Shiga toxin inh 53, CHX counter 51
Fc1ccc(C2=CSC3=NCCN23)cc1	none
CC(C)c1nc2cc(C(=O)N3CCNC(=O)C3c3cccc(F)c3)ccc2o1 (centres undefined)	CHX counter 11.5
Cc1ccc(O)c(C(=O)CC(=O)c2ccc(Cl)cc2)c1	Shiga toxin inh 96, CHX counter 38
Cc1ccsc1/C=N\NC(=O)CC(=O)NCc1ccccc1	FBPA Giardia inh 20µM
CCc1ccc(CN(C(=O)c2oc3ccccc3c2C)C2CCS(=O)(=O)C2)cc1 (centres undefined)	none
Cc1ccc2nc(-c3ccc(NC(=O)C(C)N4C(=O)c5ccccc5C4=O)cc3)sc2c1 (centres undefined)	Shiga toxin inh 51, CHX counter 93
COc1ccc(NC(=O)Nc2ccc(Br)cn2)cc1	Shiga toxin inh 77
CCOC(=O)C1(Cc2ccccc2C)CCCN(C(=O)c2ccoc2)C1 (centres undefined)	Shiga toxin inh 71, CHX counter 44 (no result: FBPA Giardia inh)
Cn1c(=N)n(CC(=O)C(C)(C)C)c2ccccc21	Shiga toxin inh 148, CHX counter 27
O=C(c1cc2ccccc2oc1=O)N(Cc1cccs1)C1CCS(=O)(=O)C1 (centres undefined)	Shiga toxin inh 144, CHX counter 47
NC(=O)c1c(NC(=O)c2cccnc2)sc2c1CCCC2	Shiga toxin inh 72.6
C#CCn1c(=NC(=O)c2ccc(Br)s2)sc2cccc(OC)c21	Shiga toxin inh 72.7, CHX counter 19.4
COc1cc(C(=O)NNC(=O)c2cccn2C)cc(OC)c1OC	none (no result: Shiga toxin inh, LmPK inhibitor, CHX counter, FBPA Giardia inh)
COc1ccc(CC(=O)N(CC2CCCO2)c2nc3ccccc3s2)cc1 (centres undefined)	CHX counter 27
Cc1ccc(OCC(O)CNC(=O)c2ccccc2C(=O)O)cc1 (centres undefined)	CHX counter 18
COC(CNC(=O)c1ccc2c(c1)ncn2-c1ccc(F)c(F)c1)OC	none
Clc1ccc(-n2ncc3c(NCc4cccnc4)ncnc32)cc1Cl	CHX counter 34
Cc1ccccc1OCc1nc2ccccc2c(=O)n1N	CHX counter 31
COc1cc(/C=C(\C#N)c2nc(-c3cc4ccccc4oc3=O)cs2)ccc1O	none
COc1ccc(CC(=O)Nc2sc3c(c2C(=O)Nc2cccc(C)c2)CCCCC3)cc1	none (no result: Shiga toxin inh, LmPK inhibitor, CHX counter, FBPA Giardia inh, RE007 growth inh)
CCn1c(CNC(=O)c2ccc(OC)cc2)nnc1SCC(=O)Nc1ccc(C)cc1	none (no result: Shiga toxin inh, LmPK inhibitor, CHX counter, FBPA Giardia inh, RE007 growth inh)
CCOC(=O)c1ccc(NCc2nc3ccccc3n2C)cc1	LmPK inhibitor inconclusive, CHX counter 32, RE007 growth inh inconclusive
c1ccc(-c2ccc(N3CCCC4(CCNCC4)C3)cc2)cc1	none (no result: Shiga toxin inh, LmPK inhibitor, CHX counter, RE007 growth inh)
COCCN(C(=O)Cc1cccs1)c1nnc(-c2cccnc2)s1	none
CCNC(=O)COc1ccc2ccccc2c1	Shiga toxin inh 58, CHX counter 71
CNC(=O)C[C@@H]1C(=O)N(c2ccc(Br)cc2)CC1(C)C	none (no result: Shiga toxin inh, LmPK inhibitor, CHX counter, FBPA Giardia inh)
CN1CCc2c(sc3c2c(=O)n(-c2ccccc2)c2nnc(SCc4ccccc4)n32)C1	Tb PYK inh 32µM
Cc1cc(C)c(C)c(S(=O)(=O)NCc2ccc(C(=O)N3CCCCC3)cc2)c1C	CHX counter 22
CCOC(=O)c1cccc(NC(=O)CCSCCc2ccccn2)c1	none (no result: Shiga toxin inh, LmPK inhibitor, CHX counter, FBPA Giardia inh, RE007 growth inh)
COc1ccccc1C(=O)Nc1ccc2c(C)cc(=O)oc2c1	Shiga toxin inh 107, CHX counter 35
Cc1cccc(NC(=O)c2c(NC(=O)c3ccccc3)sc3c2CCCC3)c1	Tb PYK inh inconclusive (no result: LmPK inhibitor, FBPA Giardia inh, RE007 growth inh)
N#Cc1c(NC(=O)c2cccnc2)sc2c1CCC2	CHX counter 19.4, RE007 growth inh inconclusive
CC(=O)NC1=C(N(C)C2CCS(=O)(=O)C2)C(=O)c2ccccc2C1=O (centres undefined)	FBPA Giardia inh 0.13µM
O=C(NCc1cccc(Br)c1)C1CC(c2ccccc2C(F)(F)F)=NO1 (centres undefined)	none
Cc1cc(/C=N/n2cnnc2)c(C)n1-c1ccc(OCc2ccc(Cl)cc2Cl)cc1	none
Cc1ccc(C(=O)NCCc2nnc3c(C(F)(F)F)cc(Cl)cn23)o1	none
COc1cccc(NC(=O)Nc2ccc3c(c2)nc(C)n3C)c1	Shiga toxin inh 58, LmPK inhibitor inconclusive, CHX counter 26
Cc1cccc(-c2noc(C3CCCCC3)n2)c1	Shiga toxin inh 198.5, CHX counter 54.6
CCCC(=O)N1CCc2cc(-c3nc(N)sc3C)ccc21	Shiga toxin inh 79.2, CHX counter 49.4
CCC1=C[C@@H]2CN(C1)Cc1c([nH]c3ccccc13)[C@@](C(=O)OC)(c1cc3c(cc1OC)N(C)[C@@H]1[C@@](O)(C(=O)OC)[C@H](OC(C)=O)[C@]4(CC)C=CCN5CC[C@]31[C@@H]54)C2	none (no result: Shiga toxin inh, LmPK inhibitor, CHX counter, FBPA Giardia inh, RE007 growth inh)
O=S(=O)(Nc1ncnc2c1oc1ccccc12)c1ccc(Cl)s1	CHX counter 16
CC(C)c1ccc(/C=C2\SC(=O)N(CC(=O)NC3C=CS(=O)(=O)C3)C2=O)cc1 (centres undefined)	CHX counter 12
CC(C)CNC(=O)COC(=O)c1c2c(nc3ccccc13)/C(=C/c1cccs1)CC2	Shiga toxin inh 56, CHX counter 25
c1ccc(N/N=C(\Cc2nc3ccccc3[nH]2)c2ccccc2)cc1	Shiga toxin inh 48, CHX counter 52
O=C(CCCSc1nnc(SCCCC(=O)c2ccc(F)cc2)s1)c1ccc(F)cc1	none
